Measurements taken from the supplement of paper PMC13380429.
Unmarked numbers belong to inactive results.

System: Vero E6 infected with SARS-CoV-2
Experiment: inhibition of SARS-CoV-2 cytopathic effect; higher = more antiviral protection, active = above 15
Details: 48 h

SMILES | inhibition of SARS-CoV-2 cytopathic effect (1 nM) [%] | inhibition of SARS-CoV-2 cytopathic effect (8.33 nM) [%] | inhibition of SARS-CoV-2 cytopathic effect (100 nM) [%] | inhibition of SARS-CoV-2 cytopathic effect (833.33 nM) [%] | inhibition of SARS-CoV-2 cytopathic effect (10000 nM)
CN(C)NC(=O)CCC(=O)O [daminozide] | -0.2 | 2.15 | 0.35 | 0.11 | 1.18%
CC(C)(CO)CCCCCCC(C)(C)CO [gemcadiol] | -2.86 | -2.01 | -1.65 | -2.84 | -2.43%
CCCCCCCCCCCCC[N+](C)(C)Cc1ccccc1 [benzalkonium] | -0.66 | 0.17 | -0.42 | 1.78 | -8.08%
Cc1nnc(C[C@@H]2C=C(c3ccc(Cl)cc3)c3ccccc3-n3c(C)nnc32)o1 | 1.71 | 0.46 | 2.65 | -4.91 | -11.7%
Nc1nc(=O)n([C@H]2C[C@H](O)[C@@H](CO)O2)cc1Cl [cytochlor] | 0.97 | 0.46 | 0.45 | 1.92 | -1.33%
NCCC(Oc1ccc(C(F)(F)F)cc1)c1ccccc1 (stereo not given) [norfluoxetine] | 1.01 | 2.75 | 1.92 | -0.09 | -5.55%
COc1ccc2[nH]c([S+]([O-])Cc3ncc(C)c(OC)c3C)nc2c1 (stereo not given) [omeprazole-magnesium] | 3.38 | 2.29 | 3.04 | 6.47 | 6.97%
N#C/C(=C\c1ccc(O)c(O)c1)C(=O)NCCCc1ccccc1 | -2.32 | -2.1 | -0.73 | 0.57 | 0.75%
C1CCC(C(CC2CCCCN2)C2CCCCC2)CC1 (stereo not given) [perhexiline] | 0.59 | 4.47 | 2.39 | 0.87 | 48.5% (active)
C[C@H](Cn1cnc2c(N)ncnc21)OCP(=O)(O)O [tenofovir] | -0.47 | -2.44 | -1.27 | 0.5 | 0.69%
Cc1ccccc1/N=N/c1ccc(NC(=O)c2ccnn2C)c(C)c1 | -1.46 | 0.89 | 1.16 | 2.03 | 0.48%
CC(=O)[C@@]1(O)CC[C@H]2[C@@H]3C=C(Cl)C4=CC(=O)[C@@H]5C[C@@H]5[C@]4(C)[C@H]3CC[C@@]21C | -4.45 | -5.77 | -6.29 | -6.05 | -4.41%
CC(C)(O)CC[C@@H](O)[C@](C)(O)[C@H]1CC[C@@]2(O)C3=CC(=O)[C@@H]4C[C@@H](O)[C@@H](O)C[C@]4(C)[C@H]3CC[C@]12C [20-hydroxyecdysone] | -3.9 | -2.28 | -3.43 | 0.03 | 1.01%
CCOC(=O)c1ccc(O)cc1 [ethyl-paraben] | 0.82 | 3.38 | -1.2 | 0.24 | -1.28%
O=c1ccc2cc3ccoc3cc2o1 [psoralen] | -1.78 | 1.39 | 1.55 | 0.22 | -0.41%
O=C(O)C[C@H](O)C[C@H](O)/C=C/c1c(C2CC2)nc2ccccc2c1-c1ccc(F)cc1 [pitavastatin] | 1.96 | 3.86 | 3.12 | 2.39 | 6.01%
COc1ccc(C(=O)c2ccccc2O)c(O)c1 [dioxybenzone] | 1.95 | -0.38 | -1.57 | -0.76 | 2.94%
CCCOC(=O)c1ccccc1 [propyl-benzoate] | 2.41 | 0.41 | -0.99 | 0.39 | 2.1%
C[C@@H]1C[C@H]2[C@@H]3CCC4=CC(=O)C=C[C@]4(C)[C@@]3(F)[C@@H](O)C[C@]2(C)[C@@]1(O)C(=O)COP(=O)(O)O | -1.27 | 0.18 | -1.45 | -3.81 | 0.77%
